An excerpt weighted towards active compounds, which were near 21% of everything screened.
Cycloheximide cs: counter-screen hit for Shiga toxin inhibitors, cycloheximide | cell reporter, cycloheximide protein synthesis inhibition counterscreen | max response, % | 300,000 tested, 12% active; in the data active = max response mostly above about 13%, no sharp cut-off; inactive = mostly below about 14%; also: read at 38.3 µM for the half of the compounds with a filed dose; 0% is about no effect
HCV inh: HCV inhibition. Potency, µM (highest dose often 41.8 µM), inactives show at the highest dose activity change, negative = inhibition, most hits filed as inhibitors. 340,000 tested, 3.4% active. Huh7.5.1 HCVcc-Cre infection, luciferase reporter, 44 h. AID 651820; also: potency is read from the fitted curve at half-maximal effect; % is scaled to controls: 0 for no effect and ±100 for the full control effect
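A cell-based infection assay in which seeded cells (1,000 per well) receive test compound after 4 h, are inoculated with HCVcc-Cre at approximately 0.5 moi, and are incubated 44 h before luminescence detection.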
Shiga inhibitor: Shiga toxin inhibition | Vero cells, Shiga toxin protein synthesis inhibition reporter | inhibition, % at 38.7 µM | 290,000 tested, 9.2% active | AID 2315; in the data active = inhibition mostly above about 28%, no sharp cut-off; inactive = mostly below about 43%; also: 0% is about no effect
HCMV antiviral: blocks human cytomegalovirus replication | HFF cells, HCMV-luciferase reporter, 72 h; active compounds read low | activity change, negative = inhibition, % at 57.5 µM | 410,000 tested, 4.5% active | AID 1259415; in the data active = activity change below about -60%; inconclusive = no clear call, values can overlap the other calls; inactive = above about -39%; also: % is scaled to controls: 0 for no effect and ±100 for the full control effect
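Two-dose cell screen: HFF monolayers treated with compounds and infected with luciferase-expressing HCMV at 1 PFU/cell, 72 h at 37C, then lysed for luciferase measurement.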
Pf growth 48h: inhibits P. falciparum growth in the first generation, 48 h | P. falciparum luciferase growth in erythrocytes, 48 h | Potency, µM (doses to about 28.7 µM), without a hit: top-dose activity change, negative = inhibition, usual class: inhibitors | 310,000 tested, 5.9% active | AID 504832; also: potency is read from the fitted curve at half-maximal effect; % is scaled to controls: 0 for no effect and ±100 for the full control effect
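Luciferase-expressing parasites in RBCs, 2% Hct / 0.1% parasitemia final; RPMI 1640 + 0.5% Albumax; 37 C, 5% CO2, one generation; luminescence read-out, lower signal = inhibition.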
Pf growth 96h: inhibits malaria parasite growth, 96 h; 320,000 tested, 6.9% active; P. falciparum luciferase reporter growth, 96 h; AID 504834; Potency, µM (highest dose often 28.7 µM), for inactives: at the highest dose activity change, negative = inhibition, most hits filed as inhibitors; also: potency is read from the fitted curve at half-maximal effect; % is scaled to controls: 0 for no effect and ±100 for the full control effect
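Luminescence readout: decreased luciferase signal marks inhibited growth of reporter-expressing P. falciparum in infected red cells (2% hematocrit, 0.05% parasitemia final), exposed to compound two generations (96 h, 37 C, 5% CO2).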
An asterisk follows results filed as active; ? = inconclusive; · = no result shown; [ ] = another dose, or the depositor's remark. Unless noted, calls follow the shape of the dose curve; as a rule, active = well fitted inhibition curve with a large enough effect; inconclusive = small, poorly fitted or top-dose-only effect, or another doubt; inactive = no such curve, though single readings can be large or run the other way.

SMILES	Cycloheximide cs	HCV inh	Shiga inhibitor	HCMV antiviral	Pf growth 48h	Pf growth 96h
CC(=O)Nc1ccc(NC(=O)c2c(C)noc2C)cc1	9	16%	-19	23	4.7µM*	?
Cc1cccc(OCC(=O)Nc2ccc(C(=O)Nc3ccccc3C(=O)O)cc2)c1C	-1	-10%	-4	-3	33%	-14%
Cn1c2ccccc2c2cnn(CC(=O)N3CCCCC3)c(=O)c21	17*	14%	30	-15	15%	28%
CCCCN(CCCC)CCCNC(=O)Cn1cc(C)c(=O)[nH]c1=O	·	·	·	-6	·	·
COc1ccc(NC(=O)CS(=O)(=O)c2ccccc2Cl)cc1	16*	-2%	29	-6	40%	42%
O=C(NCc1ccc(F)cc1)C(=O)Nc1nc(C23CC4CC(CC(C4)C2)C3)cs1	5	?	-3	?	12µM*	-29%
O=C(CSc1ncccn1)Nc1cc(Cl)ccc1[N+](=O)[O-]	23*	20%	19	-6	12%	-12%
Cc1ccccc1C(=O)N1CCC(C(=O)Nc2ccc(S(=O)(=O)N3CCCCC3)cc2)CC1	-4	13µM*	1	-9	?	?
CCc1nn(CC(=O)NCCc2ccc(SC)cc2)c(=O)c2cc3sccc3n12	·	·	·	-8	·	·
CCC1CCCCN1C(=O)CSc1nnc(-c2ccc3c(c2)OCCO3)o1 (centres undefined)	27*	2%	28	18	?	?
COCCNc1oc(-c2ccccc2Cl)nc1S(=O)(=O)c1ccc(C)cc1	·	?	·	-6	·	·
COC(=O)c1cccc(NC(=O)CSc2nnc(C)n2C)c1	-3	-28%	-9	-25	-7%	-5%
C=CCNCC(=O)N1N=C(c2ccc3ccccc3c2)CC1c1ccc(OC)cc1 (centres undefined)	2	?	26	-31	?	?
O=C(CS(=O)(=O)c1cccc2nsnc12)NCc1ccc(Cl)cc1	·	·	·	-19	·	·
COc1ccc(-n2nnc3c(SCC(=O)c4ccccc4)ncnc32)cc1	1	10%	-6	-28	-4%	1.9µM*
COc1cccc(CCC(=O)Nc2cccc(S(=O)(=O)N3CCCC3)c2)c1OC	·	?	·	4	9.3µM*	8.3µM*
O=C(O)c1ccccc1C(=O)c1ccc(N2CCCC2)c([N+](=O)[O-])c1	-2	20%	1	25	-6%[1.15 µM]	12µM*
O=C(NCCn1ccc2ccccc21)c1ccc2c(c1)OCO2	40*	?	64*	280	59%	29%
Cc1ccc(Cl)cc1NC(=S)N(Cc1ccco1)C(C)c1cccs1 (centres undefined)	0	5%	6	-32	15µM*	?
O=C(O)CC1(CC(=O)Nc2ccc(C(F)(F)F)cc2)CCCC1	-3	20%	-4	-20	?	35%
CCNc1ccc(S(N)(=O)=O)cc1[N+](=O)[O-]	-3	10%	-4	24	-12%	12µM*
O=C(Nc1cccc(C(F)(F)F)c1)C1CCCCC1	9	7%	-2	21	·	18%
COc1ccc(S(=O)(=O)N2CCOC23CCN(S(=O)(=O)c2ccc(C)cc2)CC3)cc1	·	?	·	-25	15µM*	?
CCn1nnc2cc(C(=O)Nc3cccc(Cl)c3)ccc21	·	·	·	41	·	·
COc1cc(-c2nccc3[nH]nc(-c4ccncc4)c23)cc(OC)c1OC	·	·	·	-9	·	·
SMILES	Cycloheximide cs	HCV inh	Shiga inhibitor	HCMV antiviral	Pf growth 48h	Pf growth 96h
CC(=O)NS(=O)(=O)c1ccc(NC(=O)c2ccc(NC(=O)c3cccs3)cc2)cc1	·	-11%	·	10	-20%	-21%
CCOc1ccccc1C(=O)Nc1cccc(-c2nnc(-c3ccccc3)o2)c1	1	-6%	-4	-13	-26%	?
O=C(O)CSc1nnc(-c2ccc(Cl)cc2)n1-c1ccccc1	1	·	-15	-27	37%	9.3µM*
Cc1ccc(CCC(=O)Nc2ccc(Cl)cc2)o1	18*	-6%	·	-14	24%	?
Cc1ccc(SCc2nc(-c3ccc(C(=O)NCc4ccccc4Cl)cc3)oc2C)cc1	·	·	·	-5	·	·
COc1cc(C(=O)OCC(=O)Nc2cccc(S(=O)(=O)N3CCOCC3)c2)ccc1OCC(C)C	·	-4%	·	-8	-11%	?
COc1ccc2[nH]cc(/C=C/c3cc[n+](C)cc3)c2c1	-1	7.9µM*	2	-92*	1µM*	0.47µM*
O=C(CSc1nccc(=O)[nH]1)NCc1ccc(Cl)cc1	-2	12%	-8	-35	23%	66%
COc1cccc(NC(=O)CN(C)C(=O)CSCC(=O)Nc2ccc(C)cc2)c1	·	2%	·	0	-10%	0%
CCCCCc1cc(=O)oc2c(C(CCN3CCCC(C)C3)c3ccc(OC)cc3)c(OC)cc(OC)c12 (centres undefined)	-7	4%	-2	-28	?	3.3µM*
Cc1ccc(CNc2nc(-c3cccs3)nc3ccccc23)cc1	-3	-20%	-4	0	?	?
CCc1cccc(NC(=O)c2c(N3CCCC3=O)c3cc(C)ccc3n2C)c1	·	·	·	-14	·	·
O=C(Nc1ccc(Nc2ccccc2)cc1)C1CC1	21*	-29%	50	-23	?	32%
COc1cc(/C=C/c2ccc3c(Br)cc(Br)c(O)c3n2)ccc1O	-2	8.9µM*	-5	-100*	9.3µM*	3.7µM*
CCN(CC)c1ccc(NC(=O)C2CC3CCC2C3)cc1 (centres undefined)	51*	-11%	107*	36	29%	-5%
Cc1occc1C(=O)N/N=C/c1ccc(N(C)C)cc1	22*	-17%	35	-4	267%	98%
CCc1nnc(SCC(=O)NCCC2=CCCCC2)nc1CC	13	-2%	-5	-15	23%	-18%
Fc1ccccc1-n1cc(-c2ccccc2)[nH]c1=S	29*	-1%	36	-10	-17%	0%
O=C(CCc1nnc(Cc2cccc(C(F)(F)F)c2)o1)NC1CC1	2	17%	15	-28	3%	?
CN(c1ccc(C(=O)N2CCN(Cc3ccc4c(c3)OCO4)CC2)cc1)S(=O)(=O)c1ccccc1	-3	6.3µM*	-6	-101*	·	?
COc1ccc(N(CC(=O)N2CCN(c3cc(C)ccc3C)CC2)S(=O)(=O)c2c(C)noc2C)cc1	2	?	1	8	9.3µM*	13µM*
C/C(CC(=O)Nc1ccc2c(c1)OCCO2)=N\NC(=O)c1ccccc1Cl	20*	14%	76	56	33%	31%

Assay outcomes from PubChem BioAssay.
